# Measured values taken from PubChem BioAssay (Tox21).
# Where “and” joins values, the source holds several entries; their conditions need not be identical. Identical values can stand only once. Results filed as inconclusive are left out. A call without a number means that no potency is given here. Where a structure was tested more than once in an assay, its records may differ in their call. Calls of active or inactive are those of the source. Unless noted, calls follow the shape of the dose curve; as a rule, active = well fitted curve in the direction sought with a large enough effect in the repeat runs; inconclusive = weak or mixed curves; inactive = no such curve, though single readings can be large; an effect the other way counts as inactive or inconclusive.
# How the values were obtained:
# [1] = qHTS assay for small molecules that induce genotoxicity in human embryonic kidney cells expressing luciferase-tagged ATAD5 (AID 651632); also: nearly all actives have a fitted effect of over 15% in size
# Outline: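 Reporter cells (HEK293T) express luciferase-tagged ATAD5, a protein that accumulates after DNA damage. Treat 16 hr at 37C/5% CO2, add Amplite, wait 30 min at RT, and read luminescence.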
# [2] = qHTS assay for small molecule agonists of the p53 signaling pathway - cell viability (AID 651633; calls by dose curve; also: nearly all actives have a fitted effect of over 30% in size; also: potency is read from the fitted curve at half-maximal effect)
# Outline: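 p53RE-bla cells, seeded at 4,000 per well and rested 5 h at 37 C/5% CO2, received compounds in DMSO for 16 h at 37 C. CellTiter-Glo was then added, and luminescence was read after 30 min at room temperature to gauge cytotoxicity.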
# [3] = qHTS assay for small molecules that induce genotoxicity in human embryonic kidney cells expressing luciferase-tagged ATAD5 - cell viability (AID 651634; calls by dose curve; also: nearly all actives have a fitted effect of over 25% in size; also: potency is read from the fitted curve at half-maximal effect)
# Outline: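 Seeding of 2,000 HEK293T ATAD5-luciferase cells per well preceded pin-tool compound transfer. Plates sat 15.5 hr at 37C under 5% CO2, then fluorescence was read after 30 min with CellTiter-Fluor.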
# [4] = qHTS assay for small molecule disruptors of the mitochondrial membrane potential - cell viability (AID 720634; calls by dose curve; also: nearly all actives have a fitted effect of over 20% in size; also: potency is read from the fitted curve at half-maximal effect)
# Outline: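 Measuring cytotoxicity alongside mitochondrial potential, the screen quantified ATP by luminescence in HepG2 cells after 1 hr compound incubation and a 30 min room-temperature CellTiter-Glo step.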
# [5] = qHTS assay to test for compound auto fluorescence at 590 nm (red) in HepG2 cells (AID 720674)
# Outline: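 Compound auto-fluorescence is scored relative to Rose Bengal sodium, measured at 540/590 nm in live HepG2 cultures after 1 hr compound contact (37 C, 5% CO2).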
# [6] = qHTS assay to test for compound auto fluorescence at 535 nm (green) in HepG2 cells (AID 720675); also: potency is read from the fitted curve at half-maximal effect
# [7] = qHTS assay to test for compound auto fluorescence at 460 nm (blue) in HEK293 cells (AID 720678)
# Outline: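 HEK293 cells (2,000 per well, medium with 10% dialyzed FBS) attached for 4-5 hr at 37C, then received compound and stood overnight at 37C, 5% CO2. Blue fluorescence was read at Ex/Em 405/460 nm and expressed relative to triamterene.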
# [8] = qHTS assay to test for compound auto fluorescence at 590 nm (red) in HEK293 cells (AID 720679)
# Outline: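 HEK293 cells (2,000/well, medium with 10% dialyzed FBS) attached for 4-5 hr at 37C, received 23 nL compound and were incubated overnight at 37C, 5% CO2. Red fluorescence was then read at 540/590nm Ex/Em, referenced to Rose Bengal sodium.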
# [9] = qHTS assay to test for compound auto fluorescence at 535 nm (green) in HEK293 cells (AID 720680)
# [10] = qHTS assay to test for compound auto fluorescence at 460 nm (blue) in HEK293 cell free culture (AID 720681)
# Outline: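 Test compounds were pinned into cell-free culture medium (DMEM with 10% FBS) and fluorescence was read directly at Ex/Em 405/460 nm. Signals were expressed as fluorescence equivalents of triamterene, with DMSO vehicle as control.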
# [11] = qHTS assay to test for compound auto fluorescence at 535 nm (green) in HEK293 cell free culture (AID 720682)
# Outline: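 Fluorescein serves as the green reference fluorophore; each compound's intrinsic emission at 535 nm (excitation 485 nm) is reported as an equivalent amount of that dye, measured in serum-containing DMEM without cells.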
# [12] = qHTS assay to test for compound auto fluorescence at 590 nm (red) in HEK293 cell free culture (AID 720683)
# Outline: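 Tox21 10K library compounds were pinned into cell-free DMEM with 10% FBS and fluorescence was read at excitation 540 nm. Activity is expressed as Rose Bengal sodium equivalency.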
# [13] = qHTS assay to test for compound auto fluorescence at 590 nm (red) in HepG2 cell free culture (AID 720684)
# Outline: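 Red fluorescence (540 nm excitation, 590 nm emission) was measured after compound transfer into cell-free MEM supplemented with 10% FBS. Values are equivalencies against Rose Bengal sodium.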
# [14] = qHTS assay to test for compound auto fluorescence at 460 nm (blue) in HepG2 cell free culture (AID 720685)
# Outline: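 Compound (23 nL) or DMSO pinned into cell-free MEM with 10% FBS; blue fluorescence read at 405/460 nm excitation/emission, expressed as auto-fluorescence equivalency to triamterene.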
# [15] = qHTS assay to test for compound auto fluorescence at 535 nm (green) in HepG2 cell free culture (AID 720686); also: potency is read from the fitted curve at half-maximal effect
# [16] = qHTS assay to test for compound auto fluorescence at 460 nm (blue) in HepG2 cells (AID 720687)
# Outline: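 Cells (2,000/well in MEM with 10% FBS) attached overnight at 37 C, then were exposed to compound or DMSO for 1 hr at 37 C, 5% CO2. Fluorescence read at Ex/Em 405/460 nm, expressed as triamterene-equivalent signal.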
# [17] = biological target: Glucocorticoid receptor (Homo sapiens) (UniProt P04150); experiment: qHTS assay to identify small molecule agonists of the glucocorticoid receptor (GR) signaling pathway (AID 720691; active = well fitted activation curve with a large enough effect in the signal ratio in the repeat runs, not every such curve was filed as active; the % refers to the signal ratio; also: potency is read from the fitted curve at half-maximal effect); settings: GR-bla HeLa, beta-lactamase reporter ratio, 18 h; activation: at 62.4 µM (top of the series)
# Glucocorticoid receptor (Homo sapiens), sequence (P04150 whole entry, looked up): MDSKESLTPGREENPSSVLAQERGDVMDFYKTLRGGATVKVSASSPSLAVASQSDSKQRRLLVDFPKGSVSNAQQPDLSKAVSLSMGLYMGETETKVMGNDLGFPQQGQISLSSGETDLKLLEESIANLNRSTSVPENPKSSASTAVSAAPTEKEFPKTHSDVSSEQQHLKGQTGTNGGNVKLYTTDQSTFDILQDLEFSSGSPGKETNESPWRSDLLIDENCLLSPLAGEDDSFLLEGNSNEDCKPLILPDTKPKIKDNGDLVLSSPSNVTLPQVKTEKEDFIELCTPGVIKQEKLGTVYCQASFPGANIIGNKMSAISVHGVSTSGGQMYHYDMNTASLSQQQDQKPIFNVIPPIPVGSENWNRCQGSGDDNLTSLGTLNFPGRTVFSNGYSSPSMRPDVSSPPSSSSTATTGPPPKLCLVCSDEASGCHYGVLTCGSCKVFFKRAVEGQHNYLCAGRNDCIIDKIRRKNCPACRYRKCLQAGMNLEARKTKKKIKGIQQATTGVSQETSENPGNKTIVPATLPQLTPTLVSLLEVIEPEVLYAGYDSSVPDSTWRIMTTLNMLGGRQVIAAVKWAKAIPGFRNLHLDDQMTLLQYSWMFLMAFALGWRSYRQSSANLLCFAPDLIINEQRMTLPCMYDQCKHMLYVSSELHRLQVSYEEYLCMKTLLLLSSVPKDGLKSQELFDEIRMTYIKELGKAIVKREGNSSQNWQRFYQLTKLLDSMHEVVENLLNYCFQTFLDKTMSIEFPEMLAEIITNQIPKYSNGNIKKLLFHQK
# Outline: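 Reporter read-out: fluorescence intensity following 2 h room-temperature LiveBLAzer B/G FRET substrate loading. Prior step: GR-bla HeLa cells held 4 h, then treated 18 h at 37 C.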
# [18] = biological target: Glucocorticoid receptor (Homo sapiens) (UniProt P04150); experiment: qHTS assay to identify small molecule antagonists of the glucocorticoid receptor (GR) signaling pathway (AID 720692; active = well fitted inhibition curve with a large enough effect in the signal ratio in the repeat runs, not every such curve was filed as active; the % refers to the signal ratio; also: potency is read from the fitted curve at half-maximal effect)
# Outline: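 Dexamethasone (5 nM final) stimulated a stably integrated GRE-beta-lactamase reporter in HeLa cells during 18 h co-incubation with compounds; signal was quantified as fluorescence intensity of B/G FRET substrate after 2 h.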
# [19] = qHTS assay for small molecule disruptors of the mitochondrial membrane potential (AID 720635); also: potency is read from the fitted curve at half-maximal effect
# Outline: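 HepG2 cells (2,000/well) attached overnight at 37C, then took compound for 1 hr at 37C, 5% CO2. Mito-MPS dye was added for 30 min; fluorescence was read at 490/535 nm (monomers) and 540/590 nm (aggregates).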
# Tags tell the direction and shape of the fitted curve or compound fluorescence and quenching.
Structure (SMILES),Potency [1],Potency [2],Potency [3],Potency [4],outcome [5],Potency [6],Potency [7],outcome [8],outcome [9],Potency [10],outcome [11],outcome [12],outcome [13],Potency [14],Potency [15],Potency [16],Potency [17],Potency [18],Potency [19]
CCCCC(CC)COC(=O)c1ccccc1C(=O)OCC(CC)CCCC (centres undefined),inactive,inactive,inactive,inactive,inactive,inactive,inactive,inactive,inactive,inactive,inactive,inactive,inactive,inactive,inactive,inactive,inactive,,
Cc1cc2c3c(c1)C(c1ccccc1)=N[C@@H](NC(=O)c1ccncc1)C(=O)N3CC2,inactive,inactive,inactive,inactive,inactive,inactive,inactive,,inactive,inactive,inactive,,inactive,inactive,inactive,inactive,,,
c1ccc2nc(N3CCNCC3)ccc2c1,inactive,inactive,inactive,inactive,inactive,inactive,inactive,inactive,inactive,inactive,inactive,,inactive,inactive,inactive,inactive,inactive,inactive,
O=S(=O)(NS(=O)(=O)C(F)(F)F)C(F)(F)F,inactive,inactive,inactive,inactive,inactive,inactive,inactive,inactive,inactive,inactive,inactive,inactive,inactive,inactive,inactive,inactive,,,
Cc1ccn2nc(S(=O)(=O)Nc3c(F)cccc3F)nc2n1,inactive,inactive,inactive,inactive,inactive,inactive,inactive,inactive,inactive,inactive,inactive,inactive,inactive,inactive,inactive,inactive,,,
O=C(N[C@H]1N=C(c2ccccc2F)c2cccc3c2N(CC3)C1=O)c1cc2ccccc2[nH]1,inactive,inactive,inactive,inactive,inactive,inactive,inactive,inactive,inactive,inactive,inactive,inactive,inactive,inactive,inactive,inactive,,,
C=CC(=O)[O][Sn]([CH2]CCC)([CH2]CCC)[CH2]CCC,inactive,864 nM (active),1.09 µM (active),1.93 µM (active),inactive,inactive,inactive,,inactive,inactive,inactive,inactive,inactive,inactive,inactive,inactive,,,0.0863 µM (active)
CN1CCc2cc(Cl)c(O)cc2[C@H]2c3ccccc3CC[C@@H]21,inactive,inactive,inactive,inactive,inactive,,inactive,inactive,inactive,inactive,inactive,inactive,inactive,inactive,inactive,inactive,inactive,,
O=c1c2ccccc2c(=O)c2c1cc(Cl)c1[nH]c3c([nH]c12)c(Cl)cc1c(=O)c2ccccc2c(=O)c13,inactive,inactive,inactive,inactive,inactive,inactive,inactive,inactive,inactive,inactive,inactive,inactive,inactive,inactive,inactive,inactive,inactive,,
Fc1ccc(C(OCCN2CCN(CCCc3ccccc3)CC2)c2ccc(F)cc2)cc1,inactive,26600 nM (active),29.8 µM (active),inactive,inactive,inactive,inactive,inactive,inactive,inactive,inactive,inactive,inactive,inactive,inactive,inactive,,,
c1cc[n+]2c(c1)-c1cccc[n+]1CC2,inactive,inactive,inactive,inactive,inactive,inactive,inactive,,inactive,inactive,inactive,,inactive,inactive,inactive,inactive,inactive,,inactive
CCN(CC)C(=S)S,inactive,inactive,inactive,inactive,inactive,inactive,inactive,,inactive,,inactive,inactive,inactive,inactive,inactive,inactive,inactive and 4.9 µM (active),inactive,2.98 µM (active) and inactive
CCC1(CC)C(=O)N=C(O)NC1=O,inactive,inactive,inactive,inactive,inactive,,inactive,inactive,inactive,inactive,inactive,inactive,inactive,inactive,inactive,inactive,inactive,,
Brc1ccc(Oc2ccc(Br)cc2Br)c(Br)c1,inactive,inactive,inactive,inactive,inactive,,inactive,,inactive,inactive,inactive,,inactive,inactive,inactive,inactive,,,17.2 µM (active)
Clc1cc(Cl)c(-c2cc(Cl)c(Cl)cc2Cl)cc1Cl,inactive,inactive,inactive,inactive,inactive,inactive,inactive,inactive,inactive,inactive,inactive,inactive,inactive,inactive,inactive,inactive,inactive,,
CCCCc1ccccc1,inactive,inactive,inactive,inactive,inactive,,inactive,inactive,inactive,inactive,inactive,inactive,inactive,inactive,inactive,inactive,inactive,inactive,inactive

Structure (SMILES),Potency [1],Potency [2],Potency [3],Potency [4],outcome [5],Potency [6],Potency [7],outcome [8],outcome [9],Potency [10],outcome [11],outcome [12],outcome [13],Potency [14],Potency [15],Potency [16],Potency [17],Potency [18],Potency [19]
[O-][Cl+3]([O-])([O-])O,inactive,inactive,inactive,inactive,inactive,,inactive,inactive,inactive,inactive,inactive,inactive,inactive,inactive,inactive,inactive,,,
C=C(C)C(=O)[O][Sn]([CH2]CCC)([CH2]CCC)[CH2]CCC,inactive,611 nM (active),0.611 µM (active),3.86 µM (active),inactive,inactive,inactive,,inactive,inactive,inactive,,inactive,inactive,inactive,inactive,,,0.0611 µM (active)
CCn1cc[n+](C)c1 (tested in a mixture with another compound),inactive,inactive,inactive,inactive,inactive,inactive,inactive,,inactive,,inactive,,inactive,inactive,inactive,inactive,,,inactive
ClC(Cl)C(Cl)(Cl)Cl,inactive,inactive,inactive,inactive,inactive,,inactive,,inactive,inactive,inactive,inactive,inactive,inactive,inactive,inactive,inactive,inactive,inactive
CNC(=O)CSP(=O)(OC)OC,inactive,inactive,inactive,inactive,inactive,inactive,inactive,,inactive,inactive,inactive,inactive,inactive,inactive,inactive,inactive,inactive,inactive,inactive
Nc1nc(N)c(N)c(N)n1,inactive,inactive,inactive,inactive,inactive,31.6 µM (active),,inactive,,,,inactive,inactive,,28.2 µM [fluorescent] (active),,,,8.68 µM (active)
CC(C)N(C(=O)SC/C(Cl)=C/Cl)C(C)C,inactive,21800 nM (active),48.9 µM (active),54.8 µM (active),inactive,inactive,inactive,,inactive,inactive,inactive,inactive,inactive,inactive,inactive,inactive,,,48.9 µM (active)
CCCCN(CCCC)C(=S)[S-].CCCCN(CCCC)C(=S)[S-].[Ni+2],inactive,inactive,inactive,inactive,inactive,inactive,inactive,inactive,inactive,inactive,inactive,inactive,inactive,inactive,inactive,inactive,inactive,inactive,
CCOC(=O)Cc1ccccc1,inactive,inactive,inactive,inactive,inactive,inactive,inactive,inactive,inactive,,inactive,inactive,inactive,inactive,inactive,inactive,inactive,,
Oc1ccc([C@H]2CNCc3c2ccc(O)c3O)cc1O,inactive,inactive,inactive,inactive,inactive,inactive,inactive,inactive,inactive,,inactive,inactive,inactive,inactive,inactive,inactive,,,inactive
CNC(=O)O/N=C(\C)C(C)S(C)(=O)=O (centres undefined),inactive,inactive,inactive,inactive,inactive,inactive,inactive,inactive,inactive,inactive,inactive,inactive,inactive,inactive,inactive,inactive,inactive,inactive,
Oc1cccc(Cl)c1Cl,inactive,inactive,inactive,inactive,inactive,inactive,inactive,inactive,inactive,inactive,inactive,,inactive,inactive,inactive,inactive,inactive,,48.8 µM (active)
CCCCN(CCCC)C(=S)S,inactive,inactive,inactive,inactive,inactive,inactive,inactive,inactive,inactive,inactive,inactive,,inactive,inactive,inactive,inactive,inactive,,
[O]=[Cr](=[O])([OH])[O][Cr](=[O])(=[O])[OH],inactive,19.5 µM (active) [middle of 4 runs],,inactive and 27.6 µM (active) and 30.6 µM (active),inactive,inactive,inactive,inactive,inactive,inactive,inactive,,inactive,inactive,inactive,inactive,,3.08 µM (active),inactive and 13.8 µM (active) and 27.3 µM (active)
CCNc1nc(NC(C)C(C)C)nc(SC)n1 (centres undefined),inactive,,inactive,inactive,inactive,inactive,inactive,inactive,inactive,inactive,inactive,inactive,inactive,inactive,inactive,inactive,inactive,,7.7 µM (active)
